Calls of active or inactive are those of the source. Rule for the calls: active = hit-call score of the fitted dose curve at least 0.9, where 1 is the maximum; inactive = score below 0.9.

Outcome data for 21 compounds are collected here from PubChem BioAssay (EPA / NIEHS).

The target of the assay is Nuclear respiratory factor 1 (Homo sapiens) (UniProt Q16656). Nature of the assay: ATG_NRF1_CIS: Attagene CIS-FACTORIAL HepG2 Assay for human Nuclear Respiratory Factor 1 (NRF1) Orphan Gene (AID 2282987). The note with it: HepG2 NRF1 cis-element reporter, Attagene multiplex; actives raise or lower the signal. The essentials: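 Endogenous factor activity was captured via cis-element-driven reporter transcripts in HepG2 cells. Following 24 h chemical treatment, transcripts were quantified by RT-PCR and capillary electrophoresis.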
Chain of Nuclear respiratory factor 1 (Homo sapiens) (Q16656 whole entry, looked up): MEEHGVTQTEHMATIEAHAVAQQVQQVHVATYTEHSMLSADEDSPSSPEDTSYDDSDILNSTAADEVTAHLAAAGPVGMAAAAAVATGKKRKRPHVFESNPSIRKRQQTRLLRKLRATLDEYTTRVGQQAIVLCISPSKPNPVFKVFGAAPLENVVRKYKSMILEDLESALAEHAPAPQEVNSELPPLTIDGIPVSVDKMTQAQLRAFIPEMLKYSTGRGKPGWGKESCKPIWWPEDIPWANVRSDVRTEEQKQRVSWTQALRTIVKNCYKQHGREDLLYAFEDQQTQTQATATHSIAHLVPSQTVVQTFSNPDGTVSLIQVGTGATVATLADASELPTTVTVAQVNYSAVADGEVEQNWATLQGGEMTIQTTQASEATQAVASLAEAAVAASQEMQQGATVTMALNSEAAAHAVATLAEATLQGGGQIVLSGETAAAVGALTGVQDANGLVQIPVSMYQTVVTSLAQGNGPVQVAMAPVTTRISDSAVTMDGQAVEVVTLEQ
Regarding `CCNC(=O)NC(=O)C(C#N)=NOC`, the compound was classed as inactive. As to `CNC(=O)N(C)c1nnc(C(C)(C)C)s1`, the result was inactive. For `C=CCOC(=O)C(C)(C)OC(=O)c1cc(-n2c(=O)cc(C(F)(F)F)n(C)c2=O)ccc1Cl` the value was “inactive”. For `O=P(O)(O)CCCl` the value was “inactive”; for `CCN(CC)C(=O)C(C)Oc1cccc2ccccc12` (stereo unspecified), “inactive”. The result for `Clc1cccc(C(Cl)(Cl)Cl)n1` reads “inactive”; that for `Nc1cnn(-c2ccccc2)c(=O)c1Cl`, “inactive”. As for `Cn1c(-c2ccccc2)cc(-c2ccccc2)[n+]1C`, the compound was called inactive.

Consider `CC1(C)CON(Cc2ccccc2Cl)C1=O`, for which the compound was classed as inactive. With `OC(c1ccc(Cl)cc1)(c1ccc(Cl)cc1)C(Cl)(Cl)Cl`, the outcome was inactive.

In the case of `COC(=O)N(C(=O)N1CO[C@@]2(C(=O)OC)Cc3cc(Cl)ccc3C2=N1)c1ccc(OC(F)(F)F)cc1`, the compound was called inactive. The result for `COc1ccc(-c2ccccc2)cc1NNC(=O)OC(C)C` reads “inactive”; that for `CCNP(=S)(OC)O/C(C)=C/C(=O)OC(C)C` (stereo unspecified), “inactive”. Consider `COC(=O)c1c(C(F)F)nc(C(F)(F)F)c(C2=NCCS2)c1CC(C)C`, for which the result was inactive. The result for `CCOc1cc(C(C)(C)C)ccc1C1COC(c2c(F)cccc2F)=N1` (stereo unspecified) reads “inactive”; that for `COC(=O)NS(=O)(=O)c1ccc(N)cc1`, “inactive”; that for `COP(=O)(OC)O/C(C)=C/C(=O)N(C)C`, “inactive”. The result for `Cc1ccc(N=CN(C)C=Nc2ccc(C)cc2C)c(C)c1` reads “inactive”; that for `CCSC(=O)N1CCCCCC1`, “inactive”; that for `COCC(C)N(C(=O)CCl)c1c(C)csc1C` (stereo unspecified), “inactive”. For `CCOC(=O)C(C)OC(=O)c1cc(Oc2ccc(C(F)(F)F)cc2Cl)ccc1[N+](=O)[O-]` (stereo unspecified) the value was “inactive”.
